Screens: PubChem BioAssay, National Center for Advancing Translational Sciences (NCATS)
IL-1B inflam inh: blocks inflammasome-driven IL-1 beta release; THP-1 LPS/ATP IL-1B secretion, AlphaLISA, 16 h; active compounds read low; activity change, % at 57.5 µM; 360,000 tested, 4.7% active; AID 743279; in the data active means activity change below about -50%; inconclusive means mostly about -30% to -49%; further: on the % scale 0 is the no-effect control and ±100 the full control effect
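Secreted IL-1B measured by AlphaLISA bead assay after 16 h compound exposure of THP-1 cells; compounds (final up to 57.5 uM) added 1 h before LPS (250 ng/mL) and ATP (1.25 mM) stimulation; lower signal means less secretion.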
SW480 rereplic: inducers of DNA re-replication in SW480 colon cancer cells; SW480 DNA re-replication, Hoechst DNA content imaging, 48 h; Potency, µM (doses to about 46.1 µM), for inactives: at the highest dose re-replication activation, actives largely listed as activators; 340,000 tested, 1.8% active; AID 624297; further: potency means the concentration at half of the fitted maximal effect; % of control where 0% means no effect; nearly all actives have a fitted effect of over 55% in size
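First, 250 cells per well were seeded. Next, compound or vehicle (23 nL) was pinned in, plates sat 48 hr at 37 C. Finally Hoechst was added for 40 min before fluorescence scanning.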
KB-3-1 tox: kills parental KB-3-1 adenocarcinoma cells; KB-3-1 viability, CellTiter-Glo ATP luminescence, 72 h; 400,000 tested, 1.4% active; Potency, µM (series often up to 46.1 µM), usual class: cytotoxic; further: potency means the concentration at half of the fitted maximal effect; on the % scale 0 is the no-effect control and ±100 the full control effect; nearly all actives have a fitted effect of over 60% in size
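Parental KB-3-1 viability, qHTS format: 72 h compound exposure, 37 °C; CellTiter-Glo; media-only wells and DMSO plates as controls; concentration-effect fits on corrected data.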
MCF10A rereplic: DNA re-replication induction in MCF 10a cells; MCF 10A DNA re-replication, Hoechst nuclear intensity, 48 h; Potency, µM (titrated, usually from 46.1 µM), inactives show at the highest dose activity, positive = re-replication, actives largely listed as activators; 350,000 tested, 2.9% active; further: potency means the concentration at half of the fitted maximal effect; % of control where 0% means no effect; nearly all actives have a fitted effect of over 50% in size
KB-V1 cytotox: KB-V1 MDR subline cytotoxicity | KB-V1 MDR cells viability, CellTiter-Glo, 72 h | Potency, µM (doses to about 46.1 µM), most hits filed as cytotoxic | 400,000 tested, 3.4% active | AID 1347076; further: potency means the concentration at half of the fitted maximal effect; on the % scale 0 is the no-effect control and ±100 the full control effect; nearly all actives have a fitted effect of over 60% in size
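Cytotoxicity toward P-gp-expressing KB-V1 cells was determined as loss of CellTiter-Glo luminescence after 72 h at 37 degrees C. Compounds were tested in quantitative HTS format across a concentration range, with curves fitted to normalized data.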
An asterisk follows results filed as active; i = inactive; ? = inconclusive; . = no result given; ! = not confirmed by another sample; [ ] = remark or other dose. This is a sample that favours compounds with a hit; in the whole collection about 9.9% have one here. Unless noted, the call rests on the fitted dose curve; in most records, active means well fitted curve in the direction sought with a large enough effect; inconclusive means small, poorly fitted or top-dose-only effect, or another doubt; inactive means no such curve, though single readings can be large; an effect the other way counts as inactive or inconclusive.

SMILES | IL-1B inflam inh | SW480 rereplic | KB-3-1 tox | MCF10A rereplic | KB-V1 cytotox
CCn1c(SCC(=O)Nc2ccccc2)nc2nc3c(cc2c1=O)COC(C)(C)C3 | -1 | 2% | i | -2% | i
COC(=O)c1ccccc1NC(=S)NC(=O)COc1ccccc1Cl | 0 | 1% | i | 13% | i
CC(=O)C(=Cc1ccc(C(=O)O)cc1)C(C)=O | 13 | 2% | i | -1% | i
CNC(=S)N1N=C(c2ccc(C)cc2)CC1c1ccc(Br)cc1 (stereo not drawn) | ? | 12% | i | 8% | 15µM*
CCN(Cc1ccccc1)C(=O)C1CCN(Cc2ccc(OC)c(OC)c2OC)CC1 | -11 | -4% | i | -1% | 8.2µM*
O=S(=O)(c1ccc2ccccc2c1)N1CCN(C(=S)Nc2ccc(F)cc2)CC1 | 0 | . | ? | 4% | ?
C=CCN1C(=O)/C(=C/c2ccc(OC)cc2)S/C1=N/c1nccs1 | -1 | 1% | i | 16% | i
COc1ccc(S(=O)(=O)N(C)C)cc1NC(=O)Cc1c[nH]c2ccccc12 | -14 | 3.7µM* | i | 4% | i
COc1ccc(S(=O)(=O)NC(=O)C2(C)CCN2C(=O)C(C)(C)c2ccccc2)cc1 (stereo not drawn) | -6 | . | i | . | i
Cc1ccc(C(=O)COC(=O)CSc2cccc3cccnc23)c(C)c1 | -88* | ? | i | 9% | i
CC(=O)c1cc(NC(=O)c2ccc([N+](=O)[O-])cc2)c(=O)oc1C | -18 | 25% | i | 16µM* | i
O=C(NNC(=S)Nc1ccc(F)cc1)c1ccccc1OC(F)F | 29 | -11% | i | 2% | ?
Cc1cc(C(=O)NCC2COc3ccccc3O2)c2ccccc2n1 (stereo not drawn) | -70* | -2% | i | -6% | ?
CCOCCCNC(=S)NCCCNc1nc2c(C)cc(C)cc2cc1C#N | -28 | -6% | i | -17% | i
Cc1ccsc1C(C(=O)NC(C)(C)C)N(C(=O)c1csnn1)c1ccccc1 (stereo not drawn) | 8 | 0% | i | -4% | i
CCOc1cc(C)nc(NCc2ccccc2)n1 | 16 | ? | i | 12µM* | i
COc1cccc(Cn2nnc(C(=O)NCc3ccc(Cl)cc3Cl)c2N)c1 | . | . | i | . | i
CCN(C(=O)COC(=O)/C=C/c1ccc(OC)c(OC)c1)c1c(N)n(Cc2ccccc2)c(=O)[nH]c1=O | -1 | -18% | i | 13% | ?
O=C(Oc1cccccc1=O)c1ccccc1 | -3 | 18µM* | i | ? | ?
N=c1c(C(=O)NC2CCCC2)cc2c(=O)n3ccccc3nc2n1CCCN1CCOCC1 | 31 | ? | i | ? | i
COc1ccc(C(=O)NC2CCCc3ccccc32)cc1[N+](=O)[O-] (stereo not drawn) | 42 | ? | ? | ? | 5.8µM*
CC(C)(C)CC(C)(C)Nc1c(-c2ccc(O)cc2)nc2cnccn12 | -15 | 8% | i | 28% | i
C[C@@H]1CN([C@H](C)CO)C(=O)CCCn2nncc2CO[C@@H]1CN(C)C(=O)Nc1ccc2c(c1)OCO2 | 25 | . | ? | . | i
CC(C)OCCCNC(=S)N1CCC(C(=O)c2ccc(Cl)cc2)CC1 | -12 | 0% | i | ? | 8.2µM*
CCCNC(=O)C1(C)CCCN(Cc2ccc(C(=O)OCC)o2)C1 (stereo not drawn) | 26 | . | i | . | i
SMILES | IL-1B inflam inh | SW480 rereplic | KB-3-1 tox | MCF10A rereplic | KB-V1 cytotox
CC(C)(C)OC(=O)NCCCC[C@H](NC(=O)c1[nH]cnc1C(=O)Nc1ccc(CNC(=O)OC(C)(C)C)cc1)C(=O)OC(C)(C)C | 0 | -6% | i | 4.1µM* | i
Cc1sc2nc(CN3CCOCC3)nc(Cl)c2c1C | -96* | -1% | ? | ? | i
CCCCCOC(=O)C1=C(C)NC(=O)NC1c1ccc2c(c1)OCO2 (stereo not drawn) | -54* | 1% | i | 11% | i
CC(C)COC(=O)N(C)C[C@H]1OCc2cn(nn2)CCCC(=O)N([C@H](C)CO)C[C@@H]1C | 23 | . | i | . | i
CCc1ccc(OCCOCC(O)CN2CCN(Cc3ccc(Cl)cc3)CC2)cc1 (stereo not drawn) | -53* | ? | ? | 15µM* | i
COc1ccc2[nH]c3c(NCc4ccco4)ncnc3c2c1 | 0 | 19% | ? | ? | ?
COc1cc(OC)cc(-c2oc3cccnc3c2C#CCCO)c1 | -64* | -3% | i | -2% | i
CCOC(=O)N1CCN(C(=O)/C(=C/c2ccc(Br)cc2)NC(=O)c2ccc(OC)cc2)CC1 | 0 | -4% | i | 3% | 18µM*
Cc1ccc(S(=O)(=O)c2cnc(SC(C)C(=O)Nc3ccccc3)[nH]c2=O)cc1 (stereo not drawn) | . | . | i | . | i
O=C(NNc1ccnc2cc(Cl)ccc12)C1CCCCC1 | -9 | 0% | 5.8µM* | 17% | ?
COc1ccccc1C1NC(=O)c2n[nH]c(-c3cccs3)c21 (stereo not drawn) | . | . | i | . | i
CCOC(=O)c1nn(-c2ccc(Br)cc2)cc1C(=O)c1cccc2ccccc12 | -2 | ? | ? | ? | 12µM*
CC1CCN(C(=O)c2cc(-c3cccc(Cl)c3)on2)CC1 | . | . | i | . | i
CCc1cccc(NS(=O)(=O)c2c(C)[nH]c(=O)[nH]c2=O)c1 | 4 | 3% | i | 4% | i
O=C(Nc1cccc(-c2cn3ccccc3n2)c1)C1CC1 | 20 | -7% | ? | ? | 18µM*
CCOC(=O)N/N=C(\C)c1ccc(OC(F)F)cc1OC(F)F | ? | -13% | i | -9% | i
C=CCn1c(SCc2nc3ccccc3c(=O)[nH]2)nc2ccccc2c1=O | 14 | 16% | i | ? | i
COc1ccc(NC(=O)CCCS(=O)(=O)c2nc(-c3ccccc3OC)cc(C(F)(F)F)n2)c(OC)c1 | . | . | i | . | ?
COc1ccccc1CN1C[C@@H]2C[C@@H](c3cccc(C)c3)N3CCC[C@@]23C1=O | -21 | -54% | i | -4% | i
CCCC[n+]1ccn(-c2nc3ccccc3nc2[N-]S(=O)(=O)c2cccs2)c1 | . | 16µM* | i | ? | i
COc1ccc(CCN(C(=O)c2snc(C(N)=O)c2N)C(C(=O)NCC2CCCO2)c2ccc(F)cc2)cc1OC (stereo not drawn) | 2 | -14% | i | 8% | i
Cc1ccc2cc(C#N)c(NCCNC(=O)C3CC3)nc2c1C | ? | ? | ? | ? | 3.7µM*
